Measured values from the supplement of paper PMC12636033.
± gives the standard deviation of the averaged measurements. Over roughly 33,000 sequences, “E-score (rank enrichment, -0.5 to 0.5)” has its median near -0.0068; the highest 2% begin near 0.24. The entries come from a sample that favours the highest values as a whole.

What follows are sequences tested on muMax20 (Max(13-93) K31hArg/K57hArg, M65Nle) (assay: PBM 8-mer E-score (E-score (rank enrichment, -0.5 to 0.5)); higher = stronger preferential binding).
Experimental: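 Protein binding microarray (universal PBM chip covering all 10-mers in fixed probe flanks) with chemically synthesized human Max(13-93) bHLH-LZ analogs (not full-length Max) bearing noncanonical residues (hArg, Tha, Aib, Nle at 65) and aromatic Cys staples. Read-out per 8-mer (and its reverse complement): E-score (rank-based enrichment, -0.5 to 0.5) and Z-score of median probe intensity.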
For CTTGGAGC, the “PBM 8-mer E-score” value was -0.103 ± 0.13.
With GCGTGTTA the “PBM 8-mer E-score” value was 0.195 ± 0.089.
CTACCGCC was tested, and the “PBM 8-mer E-score” value was -0.156 ± 0.014.
For GTGTCTAA, the “PBM 8-mer E-score” value was 0.0915 ± 0.069.
For ACGGTCCT, the “PBM 8-mer E-score” value was -0.272 ± 0.044.
AATGTTGG was tested, and the “PBM 8-mer E-score” value was 0.0876 ± 0.073.
In the case of ACACAAAC, the “PBM 8-mer E-score” value is reported as 0.25 ± 0.056.
For ATAACGTC, the “PBM 8-mer E-score” value was 0.121 ± 0.0034.
In the case of ACGGGAGT, the “PBM 8-mer E-score” value is reported as 0.0635 ± 0.097.
For GTGTGATA, the “PBM 8-mer E-score” value was 0.154 ± 0.018.
CTCTATGA was tested, and the “PBM 8-mer E-score” value was -0.000995 ± 0.044.
With ATAAAAAC the “PBM 8-mer E-score” value was 0.109 ± 0.079.
For GAATACAC, the “PBM 8-mer E-score” value was 0.123 ± 0.014.
With AGAGCAAT the “PBM 8-mer E-score” value was -0.0507 ± 0.013.
For GATAGAGC, the “PBM 8-mer E-score” value was -0.15 ± 0.001.
With CGTACCCC the “PBM 8-mer E-score” value was 0.134 ± 0.012.
For GAGTGACC, the “PBM 8-mer E-score” value was -0.141 ± 0.015.
In the case of GTACTACA, the “PBM 8-mer E-score” value is reported as 0.262 ± 0.072.
For AGTACTAG, the “PBM 8-mer E-score” value was 0.029 ± 0.019.
In the case of CAGTTAGG, the “PBM 8-mer E-score” value is reported as 0.0928 ± 0.049.
With TAATGGTA the “PBM 8-mer E-score” value was 0.193 ± 0.013.
In the case of ACGATTAA, the “PBM 8-mer E-score” value is reported as 0.0506 ± 0.14.
In the case of TAAAACCA, the “PBM 8-mer E-score” value is reported as 0.131 ± 0.048.
For AGCTCTCG, the “PBM 8-mer E-score” value was -0.155 ± 0.045.
CCGTAAAG was tested, and the “PBM 8-mer E-score” value was 0.104 ± 0.11.
AAGCATGC was tested, and the “PBM 8-mer E-score” value was 0.254 ± 0.074.
For AACGCCCA, the “PBM 8-mer E-score” value was -0.077 ± 0.015.
With AAAAACCT the “PBM 8-mer E-score” value was 0.25 ± 0.024.
With ATGCGCAC the “PBM 8-mer E-score” value was -0.00186 ± 0.029.
With GCTGATTA the “PBM 8-mer E-score” value was 0.292 ± 0.073.
GCATCATA was tested, and the “PBM 8-mer E-score” value was 0.274 ± 0.019.
GAAGAAAC was tested, and the “PBM 8-mer E-score” value was 0.241 ± 0.024.
With TAACGTGA the “PBM 8-mer E-score” value was 0.101 ± 0.052.
In the case of CAGTATGA, the “PBM 8-mer E-score” value is reported as 0.138 ± 0.084.
In the case of AGTTAGTC, the “PBM 8-mer E-score” value is reported as -0.094 ± 0.036.
With CTAACACA the “PBM 8-mer E-score” value was 0.127 ± 0.02.
In the case of CACCATTA, the “PBM 8-mer E-score” value is reported as 0.0322 ± 0.16.
AAATACAT was tested, and the “PBM 8-mer E-score” value was 0.259 ± 0.061.
In the case of CTATACTA, the “PBM 8-mer E-score” value is reported as 0.081 ± 0.083.
In the case of AGATATAT, the “PBM 8-mer E-score” value is reported as 0.176 ± 0.023.
For AGTGAGGG, the “PBM 8-mer E-score” value was -0.0244 ± 0.062.
In the case of TTAAATAA, the “PBM 8-mer E-score” value is reported as 0.18 ± 0.063.
With TCGTGAAA the “PBM 8-mer E-score” value was 0.0589 ± 0.081.
CTGTGGGA was tested, and the “PBM 8-mer E-score” value was -0.0483 ± 0.025.
For ATCTCCCA, the “PBM 8-mer E-score” value was 0.0498 ± 0.043.
GAGGAGCC was tested, and the “PBM 8-mer E-score” value was -0.1 ± 0.084.
In the case of ACTATTAG, the “PBM 8-mer E-score” value is reported as -0.0835 ± 0.051.
In the case of CAAAACCA, the “PBM 8-mer E-score” value is reported as 0.0801 ± 0.046.
With ACCAACAT the “PBM 8-mer E-score” value was 0.0339 ± 0.18.
GGGGCGGA was tested, and the “PBM 8-mer E-score” value was 0.0311 ± 0.065.
For ACATACGA, the “PBM 8-mer E-score” value was 0.239 ± 0.035.
With CCGTGTAA the “PBM 8-mer E-score” value was -0.147 ± 0.048.
With CTACGTGA the “PBM 8-mer E-score” value was -0.0185 ± 0.092.
For ACTATTAC, the “PBM 8-mer E-score” value was 0.0842 ± 0.022.
In the case of ATAGCGTA, the “PBM 8-mer E-score” value is reported as -0.019 ± 0.055.
With AAAAAGCG the “PBM 8-mer E-score” value was 0.0746 ± 0.018.
With CATGCATC the “PBM 8-mer E-score” value was 0.0441 ± 0.017.
In the case of GCTAGAGC, the “PBM 8-mer E-score” value is reported as -0.122 ± 0.12.
In the case of CTTTAGGC, the “PBM 8-mer E-score” value is reported as -0.158 ± 0.011.
In the case of AAACGGCC, the “PBM 8-mer E-score” value is reported as 0.294 ± 0.093.
With ATAATAAC the “PBM 8-mer E-score” value was 0.315 ± 0.034.
With AGAATATG the “PBM 8-mer E-score” value was 0.227 ± 0.029.
For ATACGATA, the “PBM 8-mer E-score” value was 0.244 ± 0.053.
For ATGCGGAG, the “PBM 8-mer E-score” value was 0.00298 ± 0.056.
In the case of CATCTATA, the “PBM 8-mer E-score” value is reported as 0.278 ± 0.013.
For ACAATACC, the “PBM 8-mer E-score” value was 0.237 ± 0.02.
For GAATCACA, the “PBM 8-mer E-score” value was -0.0241 ± 0.022.
For CTGTATAA, the “PBM 8-mer E-score” value was 0.191 ± 0.029.
For CACAAATA, the “PBM 8-mer E-score” value was 0.185 ± 0.02.
GAGATACA was tested, and the “PBM 8-mer E-score” value was -0.0288 ± 0.04.
For AATATTAG, the “PBM 8-mer E-score” value was 0.175 ± 0.04.
For CTAATTAA, the “PBM 8-mer E-score” value was 0.0707 ± 0.041.
In the case of TACATGTA, the “PBM 8-mer E-score” value is reported as 0.157 ± 0.069.
In the case of GGGTCGAC, the “PBM 8-mer E-score” value is reported as -0.00629 ± 0.1.
With GTTCCCGA the “PBM 8-mer E-score” value was -0.272 ± 0.029.
CAAAACCC was tested, and the “PBM 8-mer E-score” value was 0.145 ± 0.0083.
For ACATGCAG, the “PBM 8-mer E-score” value was 0.032 ± 0.14.
In the case of TTACATAA, the “PBM 8-mer E-score” value is reported as 0.24 ± 0.0072.
With CCATAATA the “PBM 8-mer E-score” value was 0.213 ± 0.05.
In the case of ATCAAAAA, the “PBM 8-mer E-score” value is reported as 0.284 ± 0.035.
AAGATACA was tested, and the “PBM 8-mer E-score” value was 0.316 ± 0.024.
For ACAATGCG, the “PBM 8-mer E-score” value was 0.0438 ± 0.031.
CCACGGGG was tested, and the “PBM 8-mer E-score” value was -0.281 ± 0.017.
For AGGTCCGC, the “PBM 8-mer E-score” value was -0.129 ± 0.034.
For ATCTCCGG, the “PBM 8-mer E-score” value was -0.11 ± 0.16.
In the case of GTAAAACA, the “PBM 8-mer E-score” value is reported as 0.108 ± 0.0083.
For AACCCCCA, the “PBM 8-mer E-score” value was -0.337 ± 0.0059.
In the case of CGTAACTC, the “PBM 8-mer E-score” value is reported as -0.0982 ± 0.11.
In the case of GCGCTACA, the “PBM 8-mer E-score” value is reported as -0.0407 ± 0.037.
For AGTGTGTC, the “PBM 8-mer E-score” value was -0.0164 ± 0.029.
For ACCATATA, the “PBM 8-mer E-score” value was 0.278 ± 0.042.
In the case of AAACGTGT, the “PBM 8-mer E-score” value is reported as 0.169 ± 0.1.
In the case of AAGATAAT, the “PBM 8-mer E-score” value is reported as 0.239 ± 0.051.
For ACACGCGC, the “PBM 8-mer E-score” value was 0.0651 ± 0.19.
AGTTGCAC was tested, and the “PBM 8-mer E-score” value was -0.00822 ± 0.011.
For ATATTAAA, the “PBM 8-mer E-score” value was 0.326 ± 0.0046.
For AGCAAATG, the “PBM 8-mer E-score” value was 0.0747 ± 0.051.
GAAATCAA was tested, and the “PBM 8-mer E-score” value was 0.0452 ± 0.11.
AGCCGTTG was tested, and the “PBM 8-mer E-score” value was -0.0362 ± 0.068.
In the case of ATCACGTC, the “PBM 8-mer E-score” value is reported as 0.182 ± 0.045.
CAAAGCTG was tested, and the “PBM 8-mer E-score” value was 0.0952 ± 0.083.
